Reference: PubChem BioAssay (EPA / NIEHS)
Results filed as inconclusive are left out. Activity calls are given as the source filed them. The calls were made as follows, unless noted: active = hit-call score of the fitted dose curve at least 0.9, where 1 is the maximum; inactive = score below 0.9.

Experiments:
[1] = CCTE_Mundy_HCI_Cortical_Synap_Neur_Matur_NeuriteSpotCountPerNeuriteLength: CCTE's Synaptogenesis and Neurite Maturation Assay in rat cortical cells for Neurite Spot Count per Neurite Length, Mundy Lab (AID 2284210)
Outline: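 Neurite-associated synapse density (synaptophysin puncta per unit neurite length) is measured by fluorescence high-content imaging in rat cortical cultures treated from DIV 7 and fixed at DIV 12, with DMSO as negative control.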

[2] = CCTE_Mundy_HCI_Cortical_NOG_NeuriteLength: CCTE's Neurite Outgrowth Assay in rat cortical cells for Neurite Length, Mundy Lab (AID 2284213);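 as to AC50: neurites imaged about 48 to 50 h after chemical exposure began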
Outline: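 First, rat primary cortical cells were plated and, 2 h later, given test chemical as a 1/10 dilution. Finally, βIII-tubulin immunostaining enabled automated imaging of neurite length.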

[3] = CCTE_Mundy_HCI_Cortical_Synap_Neur_Matur_NeuriteLength: CCTE's Synaptogenesis and Neurite Maturation Assay in rat cortical cells for Neurite Length, Mundy Lab (AID 2284214)
Outline: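 Read-out: high-content imaging of MAP2-labelled neurites, with synaptophysin and Hoechst co-stain, in rat cortical cultures fixed at DIV 12. Activity fitted in positive direction relative to DMSO baseline.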

[4] = CCTE_Mundy_HCI_Cortical_Synap_Neur_Matur_NeuriteSpotCountPerNeuron: CCTE's Synaptogenesis and Neurite Maturation Assay in rat cortical cells for Neurite Spot Count per Neuron Count, Mundy Lab (AID 2284215)
Outline: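 Read-out: neurite-associated synaptophysin puncta per neuron, imaged by high-content analysis after MAP2, synaptophysin and Hoechst staining. Rat primary cortical cultures, dosed DIV 7 through DIV 12; DMSO served as baseline.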

[5] = CCTE_Mundy_HCI_Cortical_Synap_Neur_Matur_SynapseCount: CCTE's Synaptogenesis and Neurite Maturation Assay in rat cortical cells for Synapse Count, Mundy Lab (AID 2284218)
Outline: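 Read-out: synapse number per neuron, automated high-content imaging of fixed cells immunostained for MAP2 and synaptophysin plus Hoechst nuclei. Rat primary cortical cultures, AraC at DIV 5, chemical dosing DIV 7–12. Positive-direction fit relative to DMSO.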

[6] = CCTE_Mundy_HCI_Cortical_Synap_Neur_Matur_CellBodySpotCount: CCTE's Synaptogenesis and Neurite Maturation Assay in rat cortical cells for Cell Body Spot Count, Mundy Lab (AID 2284223)
Outline: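 Read-out: cell body-associated synaptophysin puncta per neuron, imaged after MAP2, synaptophysin and Hoechst staining. Rat cortical cells, AraC DIV 5, chemical dosing DIV 7, fixation DIV 12. Activity fitted in positive direction relative to DMSO baseline.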

[7] = CCTE_Mundy_HCI_hNP1_Casp3_7: CCTE's Caspase-Glo 3/7 Assay in human neuroprogenitor cells for Apoptosis, Mundy Lab (AID 2284240)
Outline: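 Neuroepithelial-lineage stem cells from WA09 embryonic cells were treated with chemicals after 40–44 h of culture. Twenty-four hours later, caspase-3/7 activation was detected luminescently after a 30 min room-temperature reagent step, with DMSO as baseline.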

[8] = IUF_NPC1b_proliferation_BrdU_72hr: Leibniz Research Institute for Environmental Medicine (IUF) 72-hour Neural Progenitor Cell Bromodeoxyuridine (BrdU) Proliferation Assay (NPC1b) (AID 2284207)
Outline: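 Neural progenitor spheres of human fetal origin are treated for three days; BrdU added for the last 16 h is quantified by luminescence ELISA, with DMSO as baseline and EGF/FGF omission as positive control.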

[9] = IUF_NPC1a_proliferation_area_72hr: Leibniz Research Institute for Environmental Medicine (IUF) 72-hour Neural Progenitor Cell Proliferation Area Assay (NPC1a) (AID 2284208)
Outline: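 hNPC spheres (human fetal cortex, GW 16-19), one per poly-Hema U-bottom well; EGF+FGF medium; dosed day 0, no re-dosing; 72 h, 37C, 5% CO2; phase-contrast sphere area; DMSO = baseline; minus-GF = positive ctrl.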

[10] = IUF_NPC1_viability_72hr: Viability Assessment at 72 hours in the Leibniz Research Institute for Environmental Medicine (IUF) Neural Progenitor Cell Proliferation Assay (NPC1) (AID 2284209)
Outline: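 Alamar blue fluorescence (RFU) after 72 h exposure, normalized to DMSO baseline. hNPC spheres from GW 16-19 fetal cortex, single sphere per well in growth-factor medium; no compound renewal.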

[11] = IUF_NPC2c_oligodendrocyte_migration_120hr: Leibniz Research Institute for Environmental Medicine (IUF) 120-hour Neural Progenitor Cell Migration Assay for Oligodendrocyte Migration (NPC2c) (AID 2284297);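 also: O4-positive oligodendrocyte migration distance divided by radial glia migration distance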
Outline: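 hNPC spheres (GW 16-19 cortex), PDL/laminin, DMEM/F12 3:1 + 1% N2, 37C. Dosing day 0–5, half feed day 3, DMSO ≤0.1%. Fixed 120 h; O4 ICC + Hoechst, HCI. Readout: mean oligodendrocyte distance from sphere edge / radial glia distance.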

[12] = IUF_NPC2a_radial_glia_migration_120hr: Leibniz Research Institute for Environmental Medicine (IUF) 120-hour Neural Progenitor Cell Migration Assay for Radial Glia Migration (NPC2a) (AID 2284298)
Outline: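 Hoechst-stained nuclei imaged at 120 h; algorithm maps sphere core by densest nuclei, sets migration edge at density threshold, gives radial glia migration distance (um) per well vs DMSO. hNPC spheres (0.3 mm), PDL/laminin, DMEM/F12 3:1 + 1% N2.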

[13] = IUF_NPC2a_radial_glia_migration_72hr: Leibniz Research Institute for Environmental Medicine (IUF) 72-hour Neural Progenitor Cell Migration Assay for Radial Glia Migration (NPC2a) (AID 2284299)
Outline: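 Readout: mean of four manual brightfield measurements of radial glia migration distance (um) at 72 h. hNPC spheres (0.3 mm) exposed to 7 compound concentrations plus solvent control on PDL/laminin, 37C, 5% CO2; activity fitted relative to DMSO.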

[14] = IUF_NPC2b_neuronal_migration_120hr: Leibniz Research Institute for Environmental Medicine (IUF) 120-hour Neural Progenitor Cell Migration Assay for Neuron Migration (NPC2b) (AID 2284300)
Outline: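 hNPC spheres, PDL/laminin, DMEM:F12 3:1 + 1% N2, 37C/5% CO2; 7 concentrations + solvent control (DMSO ≤0.1%), 5 d exposure, half-feed day 3. Fix 120 h, TUBB3 ICC, HCI: mean neuron migration distance ÷ glia distance.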

[15] = IUF_NPC3_neuronal_differentiation_120hr: Leibniz Research Institute for Environmental Medicine (IUF) 120-hour Neuronal Differentiation Assay (NPC3) (AID 2284301)
Outline: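 Neuronal differentiation of primary human neural progenitors measured by high-content imaging: percent TUBB3+ of Hoechst+ nuclei within migrated area at 120 h, seven-point serial dilution plus solvent control, gain or loss relative to DMSO.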

[16] = IUF_NPC2-5_cytotoxicity_72hr: Cytotoxicity Assessment at 72 hours in the Leibniz Research Institute for Environmental Medicine (IUF) Neural Progenitor Cell Migration and Differentiation Assay for Cytotoxicity (NPC2-5) (AID 2284306; active = hit-call score of the fitted dose curve at least 0.9, where 1 is the maximum;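 also: LDH release into supernatant measured by resorufin fluorescence marking membrane damage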)
Outline: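 Primary human neural progenitor spheres migrate and differentiate on laminin. Compound is present from the start of differentiation, with DMSO kept at or below 0.1%. At 72 h, supernatant LDH is quantified fluorometrically, with values fitted in the positive direction.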

[17] = IUF_NPC2-5_cytotoxicity_120hr: Cytotoxicity Assessment at 120 hours in the Leibniz Research Institute for Environmental Medicine (IUF) Neural Progenitor Cell Migration and Differentiation Assay (NPC2-5) (AID 2284307; active = hit-call score of the fitted dose curve at least 0.9, where 1 is the maximum)
Outline: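 hNPC spheres on PDL/laminin, N2 medium, 37C; 7 concs + solvent control, DMSO ≤0.1%; 5-day exposure, half medium changed day 3. LDH in supernatant at 120 h, resazurin→resorufin fluorescence, gain-of-signal.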

[18] = IUF_NPC2-5_cell_number_120hr: Cell Number Assessment at 120 hours in the Leibniz Research Institute for Environmental Medicine (IUF) Neural Progenitor Cell Migration and Differentiation Assay (NPC2-5) (AID 2284308);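 also: count of Hoechst-stained nuclei in migration zone around plated human neural progenitor spheres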
Outline: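 Hoechst-stained nuclei within the migration area were counted by automated high content imaging after 120 h. Single hNPC spheres differentiated on poly-D-lysine/laminin in DMEM/F12 (3:1) with 1% N2, compound present throughout, DMSO ≤0.1%.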

[19] = IUF_NPC2-5_viability_120hr: Viability Assessment at 120 hours in the Leibniz Research Institute for Environmental Medicine (IUF) Neural Progenitor Cell Migration and Differentiation Assay (NPC2-5) (AID 2284312)
Outline: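 Human fetal (GW 16-19) neural progenitor spheres of 0.3 mm were plated on poly-D-lysine/laminin in N2 differentiation medium and exposed from day 0 for 120 h, with half-medium refresh at day 3. Viability was read as alamar blue resazurin-to-resorufin fluorescence against DMSO.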

[20] = CCTE_Mundy_HCI_Cortical_NOG_NeuronCount: CCTE's Neurite Outgrowth Assay in rat cortical cells for Neuron Count, Mundy Lab (AID 2284236; active = hit-call score of the fitted dose curve at least 0.9, where 1 is the maximum;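 also: neurons counted by imaging betaIII-tubulin and Hoechst stained cortical cells; cells exposed to compound for about 48 hours before fixation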)
Outline: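 Read-out: neuron number by high-content imaging of betaIII-tubulin (Alexa Fluor-488) and Hoechst-labelled rat primary cortical cells.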

Measured: AC50

C#CCN(C)[C@H](C)Cc1ccccc1
inactive: [1] | [2] | [3] | [4] | [5] | [6] | [7]

C[n+]1ccc(-c2cc[n+](C)cc2)cc1
active: [2] 29.8 µM | [3] 0.966 µM | [4] 0.989 µM | [5] 1.01 µM | [6] 14.4 µM | [12] 1.98 µM
not listed: [20]
inactive: all other assays above

CC(=O)[O-].CC(=O)[O-].O.O.O.[Pb+2]
inactive: all assays above

O=C(O)CNCP(=O)(O)O
inactive: [1] | [2] | [3] | [4] | [5] | [6] | [20] | [7]

CCOP(=O)(OCC)SCSCC
active: [2] 78.3 µM | [20] 89 µM
inactive: all other assays above

C[n+]1ccc(-c2ccccc2)cc1
active: [8] 4.54 µM | [9] 18.7 µM
inactive: [10] | [11] | [12] | [13] | [14] | [15] | [16] | [17] | [18] | [19]

C[C@H](N)Cc1ccccc1
inactive: [1] | [2] | [3] | [4] | [5] | [6] | [20] | [7]

CP(=O)(O)CCC(N)C(=O)O (stereo unspecified)
not listed: [1] | [2] | [3] | [4] | [5] | [6] | [7] | [20]
inactive: all other assays above
